Records with an inconclusive call do not appear. Where a call stands in place of a potency, no number is given. Activity calls are given as the source filed them. Calls come from the whole dose curve; as a rule, active = well fitted cell-killing curve with a large enough effect; inconclusive = small, poorly fitted or top-dose-only effect, or effect the other way; inactive = flat fitted curve, though single readings scatter.
tested on: HeLa; test: Primary qHTS to identify gynecologic anti-cancer compounds using libraries of approved drugs and bioactive compounds (AID 1345084); settings: Gynecologic cancer cell panel viability, ATPlite luminescence, 48 h; series mostly up to 57.5 µM; note: nearly all actives have a fitted effect of over 55% in size
How it was run: (§1)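 Cells, 1,000 per well, plated 16 h, then exposed 48 h at 37 C to compounds. Viability by ATPlite luminescence after 15 min at room temperature.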

Structure (SMILES) | Potency | activity change, negative = cytotoxicity
CCc1cc2c(=O)c(-c3nc4ccccc4s3)coc2c(CN2CCCCC2)c1O | inactive | 
C=C1C(=O)OC2CC(C)=C(C(C)CCCO[C@@H]3O[C@H](CO)[C@@H](O)[C@H](O)[C@H]3O)C(O)C12 (stereo not given in full) | inactive | 
CCC(C)/C=C(C)/C=C/C1=CC2=C(Cl)C(=O)C(C)(OC(C)=O)C(=O)C2=CN1CCCC(=O)O (stereo not given) | inactive | 
CC(=O)OC[C@@]12[C@H](O)C[C@]3(C)C(=CCC4[C@@]5(C)CC[C@H](O[C@@H]6O[C@H](C(=O)O)[C@@H](O[C@@H]7O[C@H](CO)[C@@H](O)[C@H](O)[C@H]7O)[C@H](O)[C@H]6O[C@@H]6O[C@H](CO)[C@@H](O)[C@H](O)[C@H]6O)[C@](C)(CO)C5CC[C@]43C)[C@@H]1CC(C)(C)[C@@H](OC(C)=O)[C@@H]2O (stereo not given in full) |  | 2.68% [at 11.6 µM] (inactive)
COc1ccc([C@@H]2N[C@H](C(=O)O)Cc3c2[nH]c2ccccc32)cc1CN1CCN(c2ccccc2F)CC1 | inactive | 
CC1=CC(=O)CC(C)(C)C1(O)CCC(C)O (stereo not given) | inactive | 
COc1ccccc1[C@@H]1C2=C(CC(C)(C)CC2=O)Nc2n[nH]c(C(F)(F)F)c21 | inactive | 
CC(C)(OC1OC(CO)C(O)C(O)C1O)C1CCC(O)(CO)C2CC(O)C(C)(O)C2C1 (stereo not given) | inactive | 
CN1C(=O)c2ccccc2-n2c(nc3ccccc3c2=O)/C1=C/c1ccccc1 | inactive | 
CC(=O)OCC(=O)O[C@@H]1[C@H]2[C@@H](OC(=O)c3ccccc3)[C@@H](C)C[C@]2(O)[C@H](OC(C)=O)C2(C)[C@H]3CC(C)(C)C(=O)[C@@H]3CC1(OC(C)=O)[C@@H]2OC(C)=O (stereo not given in full) | inactive | 

tested on: Hek293T; test: as above; settings: Gynecologic cancer cell panel viability, ATPlite luminescence, 48 h, control line for the selectivity index; series mostly up to 57.5 µM
How it was run: as §1

Structure (SMILES) | Potency | activity change, negative = cytotoxicity
O=C(/C=C/c1ccc(O)cc1)O[C@H]1[C@@H]2C=CO[C@@H](O[C@@H]3O[C@H](CO)[C@@H](O)[C@H](O)[C@H]3O)[C@@H]2[C@@]2(CO)O[C@@H]12 | inactive | 
COCCN(C)Cc1ccc2nc3sc(C(=O)N(C)C4CCCCC4)cn3c2c1 | inactive | 
CC12CCC3c4ccc(O)cc4CCC3C1CCC2OC1OC(C(=O)O)C(O)C(O)C1O (stereo not given) | inactive | 
COc1cc(CCc2ccccc2)c(C(=O)O)c2c1CC(C(C)(C)O)O2 (stereo not given) | inactive | 
OCc1ccccc1O[C@@H]1O[C@H](CO)[C@@H](O)[C@H](O)[C@H]1O | inactive | 
CC/C=C\C[C@H]1C(=O)C=C[C@@H]1CCCCCCCC(=O)O | inactive | 
CC(NC(=O)CC(=O)O)c1nc2ccccc2c(=O)[nH]1 (stereo not given) | inactive | 
C[C@@H]1CC[C@]2(C(=O)O)CC[C@]3(C(=O)O)C(=CCC4[C@@]5(C)CC[C@H](O[C@@H]6O[C@@H](C)[C@H](O[C@@H]7O[C@H](CO)[C@@H](O)[C@H](O)[C@H]7O)[C@@H](O)[C@H]6O)C(C)(C)C5CC[C@]43C)C2[C@H]1C (stereo not given in full) | inactive | 
COc1ccc(C)c2sc(NC(=O)c3ccncc3)nc12 | inactive | 
NCCOCCOCCNC(=O)Cc1ccc(Nc2nc(NCc3ccc(F)cc3)nc(NCC3CCCCC3)n2)cc1 | inactive | 
Nc1nonc1C(=Nc1ccc(F)c(Cl)c1)NO | inactive | 
CNC(=O)c1ccc2cc([C@@]3(O)CCn4cncc43)ccc2c1 | inactive | 
O=C1NCc2nc3ccccc3c(=O)n2C1Cc1c[nH]c2ccccc12 (stereo not given) | inactive | 
CCCCCCc1cccc(NC(=O)[C@H](N)CCP(=O)(O)O)c1 |  | -0.817% [at 11.6 µM] (inactive)
CC1CCC2C(C)(C)CC(C)(CO)C2(O)C1C(=O)O (stereo not given) | inactive | 
CC(C)(C)NCC(O)COc1cccc2c1CCCC2=O (stereo not given) | inactive | 
COC(=O)C1=CO[C@@H](O[C@@H]2O[C@H](CO[C@@H]3O[C@H](COC(=O)/C=C/c4ccc(O)cc4)[C@@H](O)[C@H](O)[C@H]3O)[C@@H](O)[C@H](O)[C@H]2O)[C@@H]2C(CO)=CC[C@H]12 | inactive | 
C=CC(C)(O)CC/C=C(\C)C(=O)OCC1OC(OC2CCC3(C)C(CCC4(C)C3CC=C3C5CC(C)(C)C(O)CC5(C(=O)O)CCC34C)C2(C)C)C(O)C(OC2OC(CO)C(O)C(OC3OC(CO)C(O)C(OC4OC(COC5OC(CO)C(O)C(O)C5O)C(O)C(O)C4O)C3O)C2O)C1O (stereo not given) |  | 3.14% [at 6.55 µM] (inactive)
COC1C=C([C@@H]2CC=C3[C@@]4(C)C(CC[C@]32C)[C@@]2(C)C=CC(=O)C(C)(C)C2C[C@H]4OC(C)=O)C(=O)O1 (stereo not given in full) | inactive | 
Cc1c(N2C(=O)c3ccc(C(=O)O)cc3C2=O)c(=O)n(-c2ccccc2)n1C | inactive | 

Structure (SMILES) | Potency | activity change, negative = cytotoxicity
CC[C@H]1OC(=O)[C@H](C)[C@@H](OC2C[C@@](C)(OC)[C@@H](O)[C@H](C)O2)[C@H](C)[C@@H](OC2O[C@H](C)C[C@H](NC)[C@H]2O)[C@](C)(O)C[C@@H](C)CN(C)[C@H](C)[C@@H](O)[C@]1(C)O (stereo not given in full) | inactive | 
C=C1C2(CCC(=O)OC2(C)C)CC(OC(=O)/C(C)=C/C)C2(C)C13OC14C(=O)OC(C)(C(=O)C12C(=O)OC4C)C3OC(C)=O (stereo not given) | inactive | 
C=C1C(=O)OC2/C=C(\C)CC/C=C(\C(=O)O)CC/C=C(\C)CCC12 (stereo not given) | inactive | 
CC(C)c1nc(N(C)S(C)(=O)=O)nc(-c2ccc(F)cc2)c1/C=C/[C@@H](O)C[C@@H](O)CC(=O)O | inactive | 
C=C1C[C@]23C[C@H]1CC[C@H]2[C@@]12C=C[C@H](O)[C@@](C)(C(=O)O1)[C@H]2[C@@H]3C(=O)O | inactive | 
COC1C2=C(COC2=O)C2(C)CCCC(C)(CO)C2C1OC(=O)c1ccccc1 (stereo not given) | inactive | 
CC1CCCC2OC2C(=O)c2c(O)cc(O)cc2CC(=O)O1 (stereo not given) | inactive | 
C[C@@H]1C(=O)O[C@H]2CC34[C@H]5C[C@@H](C(C)(C)C)C36[C@@H](OC(=O)[C@@H]6O)O[C@@]4(C(=O)O5)[C@]21O (stereo not given in full) | inactive | 
CC(C)C(C#N)O[C@@H]1O[C@H](CO[C@@H]2OC[C@](O)(CO)[C@H]2O)[C@@H](O)[C@H](O)[C@H]1O (stereo not given in full) | inactive | 
CC[C@H]1OC(=O)[C@H](C)[C@@H](O[C@H]2C[C@@](C)(OC)[C@@H](O)[C@H](C)O2)[C@H](C)[C@@H](O[C@@H]2O[C@H](C)C[C@H](N(C)C)[C@H]2O)[C@@](C)(O)C[C@@H](C)[C@@H]2N[C@@H](COCCOC)OC([C@H]2C)[C@]1(C)O | inactive | 
CCc1cc2c(=O)c(-c3nc4ccccc4s3)coc2c(CN2CCCCC2)c1O | inactive | 
C=C1C(=O)OC2CC(C)=C(C(C)CCCO[C@@H]3O[C@H](CO)[C@@H](O)[C@H](O)[C@H]3O)C(O)C12 (stereo not given in full) | inactive | 
CCC(C)/C=C(C)/C=C/C1=CC2=C(Cl)C(=O)C(C)(OC(C)=O)C(=O)C2=CN1CCCC(=O)O (stereo not given) | inactive | 
CC(=O)OC[C@@]12[C@H](O)C[C@]3(C)C(=CCC4[C@@]5(C)CC[C@H](O[C@@H]6O[C@H](C(=O)O)[C@@H](O[C@@H]7O[C@H](CO)[C@@H](O)[C@H](O)[C@H]7O)[C@H](O)[C@H]6O[C@@H]6O[C@H](CO)[C@@H](O)[C@H](O)[C@H]6O)[C@](C)(CO)C5CC[C@]43C)[C@@H]1CC(C)(C)[C@@H](OC(C)=O)[C@@H]2O (stereo not given in full) |  | 0.0542% [at 11.6 µM] (inactive)
COc1ccc([C@@H]2N[C@H](C(=O)O)Cc3c2[nH]c2ccccc32)cc1CN1CCN(c2ccccc2F)CC1 | inactive | 
CC1=CC(=O)CC(C)(C)C1(O)CCC(C)O (stereo not given) | inactive | 
COc1ccccc1[C@@H]1C2=C(CC(C)(C)CC2=O)Nc2n[nH]c(C(F)(F)F)c21 | inactive | 
CC(C)(OC1OC(CO)C(O)C(O)C1O)C1CCC(O)(CO)C2CC(O)C(C)(O)C2C1 (stereo not given) | inactive | 
CN1C(=O)c2ccccc2-n2c(nc3ccccc3c2=O)/C1=C/c1ccccc1 | inactive | 
CC(=O)OCC(=O)O[C@@H]1[C@H]2[C@@H](OC(=O)c3ccccc3)[C@@H](C)C[C@]2(O)[C@H](OC(C)=O)C2(C)[C@H]3CC(C)(C)C(=O)[C@@H]3CC1(OC(C)=O)[C@@H]2OC(C)=O (stereo not given in full) | inactive | 

— PubChem BioAssay (NCATS)
